Several values for one entry are separate records, joined by “and”; a condition that tells them apart may be missing. Identical values can stand only once. Records with an inconclusive call do not appear. Entries that show only a call come without a potency. Unmarked numbers belong to inactive results. Activity calls are given as the source filed them. Calls come from the whole dose curve; as a rule, active = well fitted curve in the direction sought with a large enough effect; inconclusive = small, poorly fitted or top-dose-only effect, or another doubt; inactive = no such curve, though single readings can be large; an effect the other way counts as inactive or inconclusive.
Experiments:
[1] = biological target: Cellular tumor antigen p53 (Homo sapiens) (UniProt P04637); experiment: Primary qHTS for small molecule compounds that upregulate eGFP-tagged delta133p53alpha (in N-terminal) cells. (AID 2060322); settings: NCI-H358 eGFP-delta133p53alpha fluorescence, 24 h; activation: active compounds read high; note: nearly all actives have a fitted effect of over 75% in size; note: potency is the fitted concentration of half-maximal effect;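 for activation: cells pre-induced with doxycycline then dosed without doxycycline; series mostly up to about 56 µM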
Method in brief: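 NCI-H358 cells pre-induced 24 h with 10 ng/ml doxycycline for eGFP-delta133p53alpha, plated dox-free and exposed 24 h at 37C to titrated compounds. Fixed, Hoechst-stained; gated GFP peak intensity by laser scanning cytometry, normalized to DMSO (0%) and 57.5 uM 5-azacytidine (100%).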

[2] = biological target: Aldehyde dehydrogenase, mitochondrial (Homo sapiens) (UniProt P05091); experiment: qHTS for Inhibitors of the Aldehyde Dehydrogenase Family (ALDH2) Primary screen (AID 2061308); note: nearly all actives have a fitted effect of over 55% in size

Chain of Cellular tumor antigen p53 (Homo sapiens) (P04637 whole entry, looked up): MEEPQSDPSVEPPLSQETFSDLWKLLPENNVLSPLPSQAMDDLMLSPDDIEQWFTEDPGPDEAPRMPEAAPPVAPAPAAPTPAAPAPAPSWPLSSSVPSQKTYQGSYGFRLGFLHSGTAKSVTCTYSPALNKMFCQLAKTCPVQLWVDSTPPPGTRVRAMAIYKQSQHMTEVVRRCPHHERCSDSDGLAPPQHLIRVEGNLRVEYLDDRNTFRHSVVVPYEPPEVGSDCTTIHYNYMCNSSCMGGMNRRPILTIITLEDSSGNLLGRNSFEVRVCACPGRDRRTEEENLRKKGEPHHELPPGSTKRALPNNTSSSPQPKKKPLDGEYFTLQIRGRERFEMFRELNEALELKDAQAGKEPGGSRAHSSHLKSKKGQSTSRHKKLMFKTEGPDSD

Row | Structure (SMILES) | activation [1] | Potency [2] | Potency [1]
1 | C/C=C/C1=CC2=C(CO1)C(=O)[C@](C)(O)[C@H](OC(=O)c1c(O)cc(OC)c(O)c1C)C2 | 3.82% | inactive | –
2 | COc1c(C)c(C(=O)c2ccc(N)c(C(=O)O)c2)n2ccccc12 | 10% and 14.3% | inactive | –
3 | Nc1nc2c(cnn2CCCc2ccc(O)cc2)c2nc(-c3ccco3)nn12 | -11% | inactive | –
4 | C=C1CC[C@@H]2[C@](C)(CO[C@@H]3O[C@H](CO)[C@@H](O)[C@H](O)[C@H]3O)CCC[C@@]2(C)[C@@H]1CCC1=CCOC1=O | 10.7% | inactive | –
5 | O=C(/C=C/c1ccccc1)O[C@@H]1[C@@H](CO)O[C@@](CO)(O[C@H]2O[C@H](CO)[C@@H](O)[C@H](O)[C@H]2O)[C@H]1O | -26% | inactive | –
6 | Cc1cc(N(C)C)ccc1-c1nc2ccc(-c3nc4ccc(N5CCN(C)CC5)cc4[nH]3)cc2[nH]1 | – | inactive | 30.1 µM (active)

Reference: PubChem BioAssay (NCATS)
